Test results: the supplement of paper PMC3414501
Structures can show the parent of a compound that is named as a salt.

Columns and labels:
[1] = tested on: S. cerevisiae SK1 pCDA2-eGFP (USY613), sporulating; test: CDA2-GFP sporulation assay sensitivity score (z-score vs DMSO controls); higher = stronger inhibition of sporulation, active = hit call of the paper;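 further: active if sensitivity score above 5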
[2] = tested on: S. cerevisiae NKY1551 his4x/his4B, sporulating; test: HIS4 meiotic recombination assay sensitivity score (z-score vs DMSO controls); higher = stronger inhibition of sporulation/recombination, active = hit call of the paper;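 further: active if sensitivity score above 5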
[3] = tested on: S. cerevisiae AD1-9 (efflux-pump deficient), vegetative growth in YPD; test: growth sensitivity score (doubling time z-score vs DMSO controls); higher = slower growth, strongly negative scores also mark growth inhibition (complete suppression), active = hit call of the paper
In short: (§1)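 Optical density of Saccharomyces cerevisiae cultures in microtiter plates was followed every 15 min for 24 hours after seeding at an OD600 of 0.065. Eight solvent-only wells were run per experiment. Growth sensitivity scores were found by subtracting the solvent-only mean from the compound mean and dividing by the solvent-only standard deviation.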

[4] = tested on: S. cerevisiae BY4741 (wild-type), vegetative growth in YPD; test: as above
In short: as §1

Compound	CDA2-GFP sporulation assay sensitivity score [1]	HIS4 meiotic recombination assay sensitivity score [2]	growth sensitivity score [3]	growth sensitivity score [4]
CC(C)(C#N)c1cc(Cn2cncn2)cc(C(C)(C)C#N)c1 [Anastrozole] (stock concentration (mM, diluted 1:100): 10)	3.64 (inactive)	0.04 (inactive)	-1.94 (inactive)	-0.82 (inactive)
COc1cc(N)c(Cl)cc1C(=O)NC1CCN(CCCOc2ccc(F)cc2)CC1OC (centres undefined) [Cisapride] (stock concentration (mM, diluted 1:100): 10.5)	0.78 (inactive)	-0.37 (inactive)	8.05 (active)	1.35 (inactive)
COc1cc2c(cc1OC)C(=O)C(CC1CCN(Cc3ccccc3)CC1)C2 (centres undefined) [Donepezil] (stock concentration (mM, diluted 1:100): 9.1)	4.44 (inactive)	0.42 (inactive)	3.1 (active)	2.75 (active)
O=c1c(-c2ccccc2)c1-c1ccccc1 [Diphenylcyclopropenone] (stock concentration (mM, diluted 1:100): 10)	0.85 (inactive)	-0.87 (inactive)	110 (active)	39.9 (active)
Cc1cccc(C)c1NC(=O)C(C)N (centres undefined) [Tocainide] (stock concentration (mM, diluted 1:100): 10)	0.62 (inactive)	0.7 (inactive)	1.11 (inactive)	-0.53 (inactive)
COc1ccccc1OCCNCC(O)COc1cccc2[nH]c3ccccc3c12 (centres undefined) [Carvedilol] (stock concentration (mM, diluted 1:100): 10)	-0.9 (inactive)	0.66 (inactive)	50.7 (active)	0.43 (inactive)
CN(CCO)CC(O)Cn1cnc2c1c(=O)n(C)c(=O)n2C (centres undefined) [Xanthinol nicotinate] (stock concentration (mM, diluted 1:100): 10)	2.12 (inactive)	-0.61 (inactive)	0.36 (inactive)	-1.14 (inactive)
O=C(O)COCCN1CCN([C@H](c2ccccc2)c2ccc(Cl)cc2)CC1 [Levocetirizine] (stock concentration (mM, diluted 1:100): 10.7)	-2.92 (inactive)	-0.24 (inactive)	-1.54 (inactive)	-0.8 (inactive)
O=C(O)c1cc(/N=N/c2ccc(S(=O)(=O)Nc3ccccn3)cc2)ccc1O [Sulfasalazine] (stock concentration (mM, diluted 1:100): 10)	2.13 (inactive)	-0.54 (inactive)	-2.95	-2.26
CC#C[C@]1(O)CC[C@H]2[C@@H]3CCC4=CC(=O)CCC4=C3[C@@H](c3ccc(N(C)C)cc3)C[C@@]21C [Mifepristone] (stock concentration (mM, diluted 1:100): 10)	9.91 (inactive)	2.99 (inactive)	172 (active)	-2.51
O=c1n(CCCN2CCN(c3cccc(Cl)c3)CC2)nc2ccccn12 [Trazodone hydrochloride] (stock concentration (mM, diluted 1:100): 10)	5.45 (inactive)	-0.45 (inactive)	-3.23	0.24 (inactive)
CCOC(=O)C1=C(C)NC(C)=C(C(=O)OCC)C1c1ccccc1/C=C/C(=O)OC(C)(C)C [Lacidipine] (stock concentration (mM, diluted 1:100): 10)	6.44 (inactive)	0.32 (inactive)	10.2 (active)	-1.71 (inactive)
Nc1nc2ccc(Cl)cc2c2nc(-c3ccco3)nn12 (stock concentration (mM, diluted 1:100): 10)	-3.14 (inactive)	-0.12 (inactive)	17.6 (active)	5.26 (active)
O=C1c2c(O)cc(O)cc2OC(c2ccc(O)c(O)c2)C1O (centres undefined) [Taxifolin] (stock concentration (mM, diluted 1:100): 10.1)	-0.02 (inactive)	-0.52 (inactive)	-0.17 (inactive)	-1.02 (inactive)
Cc1ncc([N+](=O)[O-])n1CCO [Metronidazole] (stock concentration (mM, diluted 1:100): 10)	0.28 (inactive)	0.15 (inactive)	-0.99 (inactive)	-0.2 (inactive)
OC[C@H]1O[C@@H](n2cnc3c(N[C@H]4CCC[C@@H]4O)ncnc32)[C@@H](O)C1O (some centres undefined) (stock concentration (mM, diluted 1:100): 10)	2.98 (inactive)	1.26 (inactive)	-0.69 (inactive)	-0.79 (inactive)
